# Source: PMC7862700, “An all-to-all approach to the identification of sequence-specific readers for epigenetic DNA modifications on cytosine”
# What was measured:
# Experiment in all cases: DAPPL (digital affinity profiling via proximity ligation, sequencing); 10 mM Tris-HCl pH 7.5, 50 mM NaCl, 1 mM DTT, 4% glycerol, room temperature, 30 min; GST-TFs on glutathione beads, 16-mer random dsDNA library, 0.1% formaldehyde crosslink after washing; high values mean tight binding
# FLI1 = molecular target: T1, FLI1 (Homo sapiens, UniProt Q01543 1-452); conditions: protein: recombinant; tags: N-terminal GST; dsDNA, one strand shown
# T1 sequence: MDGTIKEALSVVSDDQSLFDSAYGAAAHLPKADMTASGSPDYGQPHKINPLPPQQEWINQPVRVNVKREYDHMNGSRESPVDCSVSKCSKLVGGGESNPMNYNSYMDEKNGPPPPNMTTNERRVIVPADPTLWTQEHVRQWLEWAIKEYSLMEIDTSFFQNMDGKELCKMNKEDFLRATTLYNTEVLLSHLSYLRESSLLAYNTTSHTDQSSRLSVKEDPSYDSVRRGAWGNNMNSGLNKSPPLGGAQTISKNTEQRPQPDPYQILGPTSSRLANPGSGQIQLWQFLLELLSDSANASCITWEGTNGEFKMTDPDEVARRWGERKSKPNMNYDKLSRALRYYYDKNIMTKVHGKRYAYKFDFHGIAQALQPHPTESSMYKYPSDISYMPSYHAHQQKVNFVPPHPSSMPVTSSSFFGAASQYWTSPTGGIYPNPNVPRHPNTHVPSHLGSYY
# Outline: (§1)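 GST fusions of human transcription factors were expressed in yeast and captured with glutathione beads. Once given DNA barcodes and pooled alongside a tag-only sample, they were incubated for 30 min at room temperature with 200 nmole of a random double-stranded 16-mer DNA library in Tris/NaCl/DTT/glycerol buffer, then washed, crosslinked (0.1% formaldehyde), proximity-ligated, PCR-amplified and sequenced on an Illumina NextSeq500. The binding signal of each hexamer is its read frequency for a factor divided by its frequency for the tag-only sample.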
# ELK1 = molecular target: T2, ELK1 (Homo sapiens, UniProt P19419 1-428); conditions: protein: recombinant; tags: N-terminal GST; dsDNA, one strand shown
# T2 sequence: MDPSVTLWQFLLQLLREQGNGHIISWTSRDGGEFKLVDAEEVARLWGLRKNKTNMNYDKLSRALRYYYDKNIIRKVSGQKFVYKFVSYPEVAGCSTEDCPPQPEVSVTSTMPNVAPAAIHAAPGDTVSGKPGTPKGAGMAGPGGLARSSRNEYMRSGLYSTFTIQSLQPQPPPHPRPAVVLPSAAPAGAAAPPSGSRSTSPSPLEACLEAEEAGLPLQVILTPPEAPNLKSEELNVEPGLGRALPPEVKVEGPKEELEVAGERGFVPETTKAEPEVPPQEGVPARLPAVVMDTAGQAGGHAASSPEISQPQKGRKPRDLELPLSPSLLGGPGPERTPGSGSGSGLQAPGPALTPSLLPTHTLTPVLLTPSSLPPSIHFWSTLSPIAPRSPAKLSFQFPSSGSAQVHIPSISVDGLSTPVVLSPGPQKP
# Outline: as §1
# GABPA = molecular target: T3, GABPA (Homo sapiens, UniProt Q06546 1-454); conditions: protein: recombinant; tags: N-terminal GST; dsDNA, one strand shown
# T3 sequence: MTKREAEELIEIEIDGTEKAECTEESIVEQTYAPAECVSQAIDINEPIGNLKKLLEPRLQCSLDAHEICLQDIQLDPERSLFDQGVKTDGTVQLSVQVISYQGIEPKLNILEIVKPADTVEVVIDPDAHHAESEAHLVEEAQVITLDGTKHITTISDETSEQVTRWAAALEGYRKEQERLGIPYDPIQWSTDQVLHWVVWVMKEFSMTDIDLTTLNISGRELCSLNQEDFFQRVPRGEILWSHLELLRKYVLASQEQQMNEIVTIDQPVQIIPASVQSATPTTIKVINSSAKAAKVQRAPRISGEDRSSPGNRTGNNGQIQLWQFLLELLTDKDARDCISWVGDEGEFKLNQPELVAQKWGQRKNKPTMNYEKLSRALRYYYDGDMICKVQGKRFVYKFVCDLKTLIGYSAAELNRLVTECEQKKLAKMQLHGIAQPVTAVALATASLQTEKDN
# Outline: as §1
# ERG = molecular target: T4, ERG (Homo sapiens, UniProt P11308 1-479); conditions: protein: recombinant; tags: N-terminal GST; dsDNA, one strand shown
# T4 sequence: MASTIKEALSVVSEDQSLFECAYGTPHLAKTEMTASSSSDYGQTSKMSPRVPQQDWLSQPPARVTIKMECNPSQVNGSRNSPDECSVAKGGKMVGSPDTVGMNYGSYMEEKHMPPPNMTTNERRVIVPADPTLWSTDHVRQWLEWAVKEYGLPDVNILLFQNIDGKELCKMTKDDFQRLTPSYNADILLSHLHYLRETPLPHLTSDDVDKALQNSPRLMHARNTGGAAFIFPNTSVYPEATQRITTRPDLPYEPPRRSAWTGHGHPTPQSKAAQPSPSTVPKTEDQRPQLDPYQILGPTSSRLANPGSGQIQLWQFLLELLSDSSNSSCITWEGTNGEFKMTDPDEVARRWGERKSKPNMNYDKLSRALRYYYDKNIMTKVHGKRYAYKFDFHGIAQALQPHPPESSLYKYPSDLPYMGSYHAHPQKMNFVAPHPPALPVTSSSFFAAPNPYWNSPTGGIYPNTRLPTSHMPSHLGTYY
# Outline: as §1
# ELF1 = ELF1 (Homo sapiens, UniProt P32519 1-619); conditions: protein: recombinant; tags: N-terminal GST; dsDNA, one strand shown
# ELF1, sequence (P32519 whole entry): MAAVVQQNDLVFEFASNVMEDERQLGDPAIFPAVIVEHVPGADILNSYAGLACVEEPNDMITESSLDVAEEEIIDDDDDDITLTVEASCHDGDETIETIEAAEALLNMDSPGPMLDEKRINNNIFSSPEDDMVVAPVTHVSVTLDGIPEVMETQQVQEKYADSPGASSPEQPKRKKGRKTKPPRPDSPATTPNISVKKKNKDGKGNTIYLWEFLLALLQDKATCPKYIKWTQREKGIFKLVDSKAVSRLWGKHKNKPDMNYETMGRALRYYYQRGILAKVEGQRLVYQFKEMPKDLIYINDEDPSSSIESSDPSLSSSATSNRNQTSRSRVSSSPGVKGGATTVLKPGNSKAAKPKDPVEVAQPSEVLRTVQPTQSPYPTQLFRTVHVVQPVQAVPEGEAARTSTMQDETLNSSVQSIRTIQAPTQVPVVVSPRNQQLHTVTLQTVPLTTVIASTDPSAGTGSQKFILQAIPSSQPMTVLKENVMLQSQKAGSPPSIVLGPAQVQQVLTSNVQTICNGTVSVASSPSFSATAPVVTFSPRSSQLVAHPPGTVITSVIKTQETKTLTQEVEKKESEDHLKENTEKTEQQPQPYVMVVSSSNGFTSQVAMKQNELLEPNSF
# Outline: as §1
# EHF = molecular target: T5, EHF (Homo sapiens, UniProt Q9NZC4 1-300); conditions: protein: recombinant; tags: N-terminal GST; dsDNA, one strand shown
# T5 sequence: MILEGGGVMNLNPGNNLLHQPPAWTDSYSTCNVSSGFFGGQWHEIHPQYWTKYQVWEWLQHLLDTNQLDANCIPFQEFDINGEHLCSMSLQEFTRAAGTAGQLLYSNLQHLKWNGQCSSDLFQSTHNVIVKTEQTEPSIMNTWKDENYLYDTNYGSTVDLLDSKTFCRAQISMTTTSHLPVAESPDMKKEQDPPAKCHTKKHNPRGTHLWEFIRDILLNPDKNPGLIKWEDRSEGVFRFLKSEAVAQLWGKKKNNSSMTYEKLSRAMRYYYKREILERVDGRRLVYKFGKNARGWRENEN
# Outline: as §1
# SPI1 = SPI1 (Homo sapiens, UniProt P17947 1-270); conditions: protein: recombinant; tags: N-terminal GST; dsDNA, one strand shown
# Outline: as §1
# SPIB = SPIB (Homo sapiens, UniProt Q01892 1-262); conditions: protein: recombinant; tags: N-terminal GST; dsDNA, one strand shown
# SPIB, sequence (Q01892 whole entry): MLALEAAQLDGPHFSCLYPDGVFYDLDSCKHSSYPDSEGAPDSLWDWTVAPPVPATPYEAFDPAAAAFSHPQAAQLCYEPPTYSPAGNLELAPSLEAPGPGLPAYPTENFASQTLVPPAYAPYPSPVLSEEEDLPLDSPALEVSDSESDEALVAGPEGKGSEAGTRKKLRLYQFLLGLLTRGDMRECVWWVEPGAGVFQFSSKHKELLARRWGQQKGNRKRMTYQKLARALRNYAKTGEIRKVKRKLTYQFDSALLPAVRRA
# Outline: as §1
# ELK3 = molecular target: T6, ELK3 (Homo sapiens, UniProt P41970 1-407); conditions: protein: recombinant; tags: N-terminal GST; dsDNA, one strand shown
# T6 sequence: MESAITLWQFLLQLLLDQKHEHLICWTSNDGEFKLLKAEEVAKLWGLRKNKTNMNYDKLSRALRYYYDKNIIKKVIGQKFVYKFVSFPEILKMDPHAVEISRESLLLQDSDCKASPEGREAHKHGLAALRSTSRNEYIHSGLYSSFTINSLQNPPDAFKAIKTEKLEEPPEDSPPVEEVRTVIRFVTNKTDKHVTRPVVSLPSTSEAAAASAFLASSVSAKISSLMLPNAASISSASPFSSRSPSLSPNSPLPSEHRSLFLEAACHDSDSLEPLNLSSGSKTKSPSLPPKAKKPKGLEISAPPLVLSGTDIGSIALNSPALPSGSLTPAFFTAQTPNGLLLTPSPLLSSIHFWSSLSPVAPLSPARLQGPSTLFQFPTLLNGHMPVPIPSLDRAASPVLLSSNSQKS
# Outline: as §1
# FEV = molecular target: T7, FEV (Homo sapiens, UniProt Q99581 1-238); conditions: protein: recombinant; tags: N-terminal GST; dsDNA, one strand shown
# T7 sequence: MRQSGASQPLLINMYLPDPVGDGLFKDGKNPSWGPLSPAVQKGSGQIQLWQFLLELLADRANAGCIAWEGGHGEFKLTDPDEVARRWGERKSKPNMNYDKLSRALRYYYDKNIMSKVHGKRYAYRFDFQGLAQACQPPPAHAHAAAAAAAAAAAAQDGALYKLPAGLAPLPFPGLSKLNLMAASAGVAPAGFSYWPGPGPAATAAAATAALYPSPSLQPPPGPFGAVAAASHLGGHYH
# Outline: as §1
# ETV5 = ETV5 (Homo sapiens, UniProt P41161 1-510); conditions: protein: recombinant; tags: N-terminal GST; dsDNA, one strand shown
# ETV5, sequence (P41161 whole entry): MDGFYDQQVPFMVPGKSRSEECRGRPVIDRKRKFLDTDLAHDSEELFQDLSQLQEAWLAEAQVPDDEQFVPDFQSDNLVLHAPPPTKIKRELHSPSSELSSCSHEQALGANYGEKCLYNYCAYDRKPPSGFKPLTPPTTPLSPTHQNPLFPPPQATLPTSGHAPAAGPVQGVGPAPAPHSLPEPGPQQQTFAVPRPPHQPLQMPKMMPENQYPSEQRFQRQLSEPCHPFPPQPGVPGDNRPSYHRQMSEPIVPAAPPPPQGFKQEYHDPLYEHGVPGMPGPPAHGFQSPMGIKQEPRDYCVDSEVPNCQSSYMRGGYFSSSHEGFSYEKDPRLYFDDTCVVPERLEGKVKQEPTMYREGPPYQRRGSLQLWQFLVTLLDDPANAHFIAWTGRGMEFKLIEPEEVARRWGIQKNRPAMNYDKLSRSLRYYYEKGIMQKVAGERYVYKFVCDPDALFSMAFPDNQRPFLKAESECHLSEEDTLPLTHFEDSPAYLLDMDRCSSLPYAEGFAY
# Outline: as §1
# HSF1 = HSF1 (Homo sapiens, UniProt Q00613 1-529); conditions: protein: recombinant; tags: N-terminal GST; chain copies: 3; dsDNA, one strand shown
# HSF1, sequence (Q00613 whole entry): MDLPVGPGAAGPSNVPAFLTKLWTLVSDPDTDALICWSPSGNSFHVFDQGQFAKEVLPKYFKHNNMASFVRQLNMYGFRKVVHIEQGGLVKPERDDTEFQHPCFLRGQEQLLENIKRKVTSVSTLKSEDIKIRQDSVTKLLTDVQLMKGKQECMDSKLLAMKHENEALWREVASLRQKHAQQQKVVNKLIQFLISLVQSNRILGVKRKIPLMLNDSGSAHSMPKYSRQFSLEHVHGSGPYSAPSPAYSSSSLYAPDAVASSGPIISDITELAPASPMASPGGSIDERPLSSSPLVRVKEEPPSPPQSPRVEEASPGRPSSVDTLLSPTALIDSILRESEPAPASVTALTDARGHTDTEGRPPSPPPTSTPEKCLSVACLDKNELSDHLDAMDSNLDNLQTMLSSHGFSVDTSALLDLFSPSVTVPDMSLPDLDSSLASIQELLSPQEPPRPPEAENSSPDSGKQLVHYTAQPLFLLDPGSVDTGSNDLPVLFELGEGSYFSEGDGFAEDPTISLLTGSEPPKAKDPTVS
# Outline: as §1
# SPIC = molecular target: T8, SPIC (Homo sapiens, UniProt Q8N5J4 1-248); conditions: protein: recombinant; tags: N-terminal GST; dsDNA, one strand shown
# T8 sequence: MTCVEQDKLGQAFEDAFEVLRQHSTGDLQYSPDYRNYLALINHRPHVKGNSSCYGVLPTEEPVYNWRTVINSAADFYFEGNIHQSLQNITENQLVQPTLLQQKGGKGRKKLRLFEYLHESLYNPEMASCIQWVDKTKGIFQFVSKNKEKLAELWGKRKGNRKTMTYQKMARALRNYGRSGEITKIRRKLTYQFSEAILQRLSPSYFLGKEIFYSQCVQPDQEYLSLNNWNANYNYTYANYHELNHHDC
# Outline: as §1
# ELF4 = ELF4 (Homo sapiens, UniProt Q99607 1-663); conditions: protein: recombinant; tags: N-terminal GST; dsDNA, one strand shown
# ELF4, sequence (Q99607 whole entry): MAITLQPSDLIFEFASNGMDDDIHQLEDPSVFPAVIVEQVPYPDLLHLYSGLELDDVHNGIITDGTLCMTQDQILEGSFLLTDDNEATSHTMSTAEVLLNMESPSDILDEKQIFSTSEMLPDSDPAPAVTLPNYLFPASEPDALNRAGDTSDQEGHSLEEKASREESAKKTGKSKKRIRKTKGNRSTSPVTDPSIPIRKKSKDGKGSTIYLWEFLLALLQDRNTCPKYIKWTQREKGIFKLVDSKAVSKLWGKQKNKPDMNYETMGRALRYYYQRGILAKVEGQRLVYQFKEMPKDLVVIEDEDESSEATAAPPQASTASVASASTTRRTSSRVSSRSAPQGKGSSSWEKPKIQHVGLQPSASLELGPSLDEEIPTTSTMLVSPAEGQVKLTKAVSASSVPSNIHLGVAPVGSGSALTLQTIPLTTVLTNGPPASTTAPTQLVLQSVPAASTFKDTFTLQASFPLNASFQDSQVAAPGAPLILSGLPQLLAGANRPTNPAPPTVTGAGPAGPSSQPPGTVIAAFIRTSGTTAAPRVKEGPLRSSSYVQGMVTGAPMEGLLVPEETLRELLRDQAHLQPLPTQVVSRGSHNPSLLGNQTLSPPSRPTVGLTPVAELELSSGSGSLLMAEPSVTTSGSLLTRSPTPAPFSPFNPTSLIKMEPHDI
# Outline: as §1
# ELK4 = molecular target: T9, ELK4 (Homo sapiens, UniProt P28324-2 1-405); conditions: protein: recombinant; tags: N-terminal GST; dsDNA, one strand shown
# T9 sequence: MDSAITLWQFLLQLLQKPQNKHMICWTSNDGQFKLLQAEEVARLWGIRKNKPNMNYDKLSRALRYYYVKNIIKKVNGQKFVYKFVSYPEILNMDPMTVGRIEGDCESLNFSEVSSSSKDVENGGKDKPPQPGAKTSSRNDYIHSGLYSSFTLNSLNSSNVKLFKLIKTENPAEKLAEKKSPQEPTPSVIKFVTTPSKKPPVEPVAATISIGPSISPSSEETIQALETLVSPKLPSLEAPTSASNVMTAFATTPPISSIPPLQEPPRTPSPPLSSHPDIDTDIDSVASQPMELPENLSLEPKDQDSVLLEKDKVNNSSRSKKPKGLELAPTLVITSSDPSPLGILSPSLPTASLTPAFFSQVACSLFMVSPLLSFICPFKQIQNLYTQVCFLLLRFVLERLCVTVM
# Outline: as §1
# ETV2 = molecular target: T10, ETV2 (Homo sapiens, UniProt O00321 1-342); conditions: protein: recombinant; tags: N-terminal GST; dsDNA, one strand shown
# T10 sequence: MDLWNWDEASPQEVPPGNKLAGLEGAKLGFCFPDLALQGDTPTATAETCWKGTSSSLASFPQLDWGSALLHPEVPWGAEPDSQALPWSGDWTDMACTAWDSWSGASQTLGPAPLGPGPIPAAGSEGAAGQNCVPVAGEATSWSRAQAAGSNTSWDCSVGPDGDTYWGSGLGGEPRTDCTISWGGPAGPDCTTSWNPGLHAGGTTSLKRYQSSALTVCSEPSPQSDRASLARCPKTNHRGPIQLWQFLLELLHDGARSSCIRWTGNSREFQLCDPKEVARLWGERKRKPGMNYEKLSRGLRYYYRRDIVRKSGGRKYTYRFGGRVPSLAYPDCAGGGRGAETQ
# Outline: as §1
# ELF3 = molecular target: T11, ELF3 (Homo sapiens, UniProt P78545 1-371); conditions: protein: recombinant; tags: N-terminal GST; dsDNA, one strand shown
# T11 sequence: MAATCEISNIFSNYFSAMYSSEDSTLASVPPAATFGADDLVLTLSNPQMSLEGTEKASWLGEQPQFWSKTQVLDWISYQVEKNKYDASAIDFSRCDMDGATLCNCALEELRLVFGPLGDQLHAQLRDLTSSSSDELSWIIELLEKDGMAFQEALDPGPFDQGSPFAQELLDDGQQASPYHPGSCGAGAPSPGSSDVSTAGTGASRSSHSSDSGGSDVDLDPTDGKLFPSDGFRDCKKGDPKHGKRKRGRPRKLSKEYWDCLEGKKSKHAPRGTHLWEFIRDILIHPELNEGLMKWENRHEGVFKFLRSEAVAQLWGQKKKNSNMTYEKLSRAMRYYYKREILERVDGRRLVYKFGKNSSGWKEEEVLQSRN
# Outline: as §1
# CRX = CRX (Homo sapiens, UniProt O43186 1-299); conditions: protein: recombinant; tags: N-terminal GST; dsDNA, one strand shown
# CRX, sequence (O43186 whole entry): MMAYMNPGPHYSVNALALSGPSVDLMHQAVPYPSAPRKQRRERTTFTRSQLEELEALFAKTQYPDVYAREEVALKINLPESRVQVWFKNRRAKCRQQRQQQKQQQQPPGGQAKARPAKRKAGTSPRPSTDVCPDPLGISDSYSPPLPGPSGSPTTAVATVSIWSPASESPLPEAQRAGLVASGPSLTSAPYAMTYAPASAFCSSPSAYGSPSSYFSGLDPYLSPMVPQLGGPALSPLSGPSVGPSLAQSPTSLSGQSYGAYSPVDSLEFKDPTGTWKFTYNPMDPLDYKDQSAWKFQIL
# Outline: as §1
# ETV1 = ETV1 (Homo sapiens, UniProt P50549 1-477); conditions: protein: recombinant; tags: N-terminal GST; dsDNA, one strand shown
# ETV1, sequence (P50549 whole entry): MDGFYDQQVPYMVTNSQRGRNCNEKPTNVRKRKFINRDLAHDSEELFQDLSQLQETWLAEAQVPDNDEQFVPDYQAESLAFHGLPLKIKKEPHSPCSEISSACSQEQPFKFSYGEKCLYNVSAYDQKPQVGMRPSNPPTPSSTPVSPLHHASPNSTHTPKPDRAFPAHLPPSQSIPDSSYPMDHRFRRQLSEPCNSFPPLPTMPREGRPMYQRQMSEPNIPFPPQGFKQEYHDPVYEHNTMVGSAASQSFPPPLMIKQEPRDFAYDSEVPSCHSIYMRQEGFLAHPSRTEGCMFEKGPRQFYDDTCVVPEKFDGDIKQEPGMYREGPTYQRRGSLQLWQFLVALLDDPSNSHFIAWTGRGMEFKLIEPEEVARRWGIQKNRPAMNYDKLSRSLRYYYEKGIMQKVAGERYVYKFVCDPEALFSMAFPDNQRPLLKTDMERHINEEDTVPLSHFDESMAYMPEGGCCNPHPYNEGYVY
# Outline: as §1
sequence,measurement,setting,value
AATTTC,binding signal,FLI1,"1.65 fold enrichment (6-mer frequency, TF over GST control)"
same,binding signal,ELK1,"1.59 fold enrichment (6-mer frequency, TF over GST control)"
same,binding signal,GABPA,"1.75 fold enrichment (6-mer frequency, TF over GST control)"
same,binding signal,ERG,"1.94 fold enrichment (6-mer frequency, TF over GST control)"
same,binding signal,ELF1,"1.6 fold enrichment (6-mer frequency, TF over GST control)"
same,binding signal,EHF,"1.77 fold enrichment (6-mer frequency, TF over GST control)"
same,binding signal,SPI1,"1.47 fold enrichment (6-mer frequency, TF over GST control)"
same,binding signal,SPIB,"1.85 fold enrichment (6-mer frequency, TF over GST control)"
same,binding signal,ELK3,"1.79 fold enrichment (6-mer frequency, TF over GST control)"
same,binding signal,FEV,"1.93 fold enrichment (6-mer frequency, TF over GST control)"
same,binding signal,ETV5,"1.8 fold enrichment (6-mer frequency, TF over GST control)"
same,binding signal,HSF1,"1.89 fold enrichment (6-mer frequency, TF over GST control)"
same,binding signal,SPIC,"1.59 fold enrichment (6-mer frequency, TF over GST control)"
same,binding signal,ELF4,"1.61 fold enrichment (6-mer frequency, TF over GST control)"
same,binding signal,ELK4,"1.6 fold enrichment (6-mer frequency, TF over GST control)"
same,binding signal,ETV2,"1.88 fold enrichment (6-mer frequency, TF over GST control)"
same,binding signal,ELF3,"1.75 fold enrichment (6-mer frequency, TF over GST control)"
same,binding signal,CRX,"1.49 fold enrichment (6-mer frequency, TF over GST control)"
same,binding signal,ETV1,"1.79 fold enrichment (6-mer frequency, TF over GST control)"
